# Records with an inconclusive call do not appear. Calls of active or inactive are those of the source. Unless noted, calls come from the whole dose curve; as a rule, active = well fitted curve in the direction sought with a large enough effect; inconclusive = small, poorly fitted or top-dose-only effect, or another doubt; inactive = no such curve, though single readings can be large; an effect the other way counts as inactive or inconclusive.
# Test system: not listed separately
# Assay: S16 Schwann cell viability assay (CellTiter-Glo assay) (AID 624031);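 note: native untransfected S16 rat Schwann cells; plate controls were DMSO-treated cells for no effect and cell-free wells for full effect; nearly all actives have a fitted effect of over 70% in size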
# Details: S16 rat Schwann cells viability, 24 h; series mostly up to 57.5 µM; activity change, negative = cytotoxicity: at the top concentration
# In short: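 Counter-screen for cytotoxicity: parental S16 rat Schwann cells lacking the PMP22 reporters, treated 24 h with compound, viability from cellular ATP by CellTiter-Glo luminescence, normalized to DMSO (0%) and no-cell wells.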
row,Compound,"activity change, negative = cytotoxicity"
1,Nc1nc(N)nc(NC2CC2)n1,-22.6% (inactive)
2,O=C1c2ccccc2C(=O)c2ccccc21,4.97% (inactive)
3,CCOC(=O)CC(SP(=S)(OC)OC)C(=O)OCC (stereo not drawn),0.74% (inactive)
4,C[C@]12CC[C@@H]3c4ccc(OC(=O)N(CCCl)CCCl)cc4CC[C@H]3[C@@H]1CC[C@@H]2O,2.91% (inactive)
5,Nc1ccccc1C(=O)O,7.31% (inactive)
6,CCC(C)(C)c1ccc(O)cc1,-3.1% (inactive)
7,COP(=S)(OC)Oc1ccc(SC)c(C)c1,-15.7% (inactive)
8,c1ccc2c(c1)sc1ccccc12,9.47% (inactive)

# Test system: not listed separately
# Assay: S16 Schwann cell PMP22 intronic element firefly luciferase assay (AID 624032);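 note: plate controls were DMSO for no effect and PTC124 positive control mean for full effect; nearly all actives have a fitted effect of over 30% in size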
# Details: S16 rat Schwann cells, PMP22 element FLuc, 24 h; series mostly up to 57.5 µM; activity change, negative = inhibition: at the top concentration
# In short: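 Rat S16 Schwann cells stably carrying a PMP22 intronic element-driven Fluc reporter were seeded overnight, then exposed to compounds for 24 h at 37 °C. Luminescence was normalized to PTC124 (positive control) and DMSO (0% activity).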
row,Compound,"activity change, negative = inhibition"
1,NC(=O)CC[C@@H]1NC(=O)[C@H](Cc2ccccc2)NC(=O)[C@H](Cc2ccc(O)cc2)NC(=O)[C@@H](N)CSSC[C@@H](C(=O)N2CCC[C@H]2C(=O)N[C@@H](CCCN=C(N)N)C(=O)NCC(N)=O)NC(=O)[C@H](CC(N)=O)NC1=O,-21.9% (inactive)
2,Clc1ccc2c(c1)C(c1ccccc1)=NCc1nncn1-2,-7.97% (inactive)
3,CC(C)COC(=O)c1ccc(N)cc1,134% (inactive)
4,C[C@]12CC[C@@H]3c4ccc(OC(=O)N(CCCl)CCCl)cc4CC[C@H]3[C@@H]1CC[C@@H]2O,-5.63% (inactive)
5,O=C(Nc1ccc(Br)cc1)c1cc(Br)cc(Br)c1O,-9.04% (inactive)
6,CC(C)NC(C)C,-17.8% (inactive)
7,CN1CCC(O)(c2ccc(F)cc2)C(C(=O)c2ccc(F)cc2)C1 (stereo not drawn),-11.1% (inactive)

# Test system: not listed separately
# Assay: S16 Schwann cell PMP22 intronic element beta-lactamase assay (AID 624044; calls by dose curve;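 note: 0% = DMSO and -100% = potassium clavulanate positive control; nearly all actives have a fitted effect of over 15% in size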)
# Details: S16 rat Schwann cells, PMP22 element beta-lactamase FRET, 24 h; series mostly up to 38.3 µM; ratio activity, negative = inhibition: at the top concentration
# In short: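 Beta-lactamase reporter under a PMP22 intronic regulatory element in stable S16 rat Schwann cells; 24 h compound exposure. 460 nm blue signal normalized between DMSO (0%) and potassium clavulanate, with 535 nm FRET tracking viability; curves classed by r2 and response.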
row,Compound,"ratio activity, negative = inhibition"
1,Clc1ccc2c(c1)C(c1ccccc1)=NCc1nncn1-2,-6.8% (inactive)
2,C[C@]12CC[C@@H]3c4ccc(OC(=O)N(CCCl)CCCl)cc4CC[C@H]3[C@@H]1CC[C@@H]2O,5.77% (inactive)
3,Clc1cccc(SC2CCNCC2)n1,-5.69% (inactive)
4,O=C(Nc1ccc(Br)cc1)c1cc(Br)cc(Br)c1O,0.295% (inactive)
5,COP(=S)(OC)Oc1ccc(SC)c(C)c1,-1.3% (inactive)
6,O=C1c2ccccc2C(=O)C1C(=O)C(c1ccccc1)c1ccccc1,-7.28% (inactive)
7,O=C1Nc2ccc(Cl)cc2C(c2ccccc2Cl)=NC1O (stereo not drawn),1.12% (inactive)
8,CN1CCC(O)(c2ccc(F)cc2)C(C(=O)c2ccc(F)cc2)C1 (stereo not drawn),-3.38% (inactive)

# Target: Glutaminase kidney isoform, mitochondrial (Homo sapiens) (UniProt O94925)
# Assay: qHTS for Inhibitors of Glutaminase (GLS): LOPAC Validation (AID 624146);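 note: glutamate product detected by oxidase and peroxidase coupled Amplex red fluorescence gain; % is set by controls: 0 for no effect and ±100 for the full control effect; nearly all actives have a fitted effect of over 60% in size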
# Details: glutaminase enzyme activity inhibition; series mostly up to 46.1 µM; activity change, negative = inhibition: at the top concentration
# In short: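 Compounds were pin-transferred onto hKGA, after which L-glutamine (1 mM solution) and a detection mix of glutamate oxidase, HRP and Amplex Red were added. Initial and 30 min RT fluorescence reads were collected.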
# Sequence of Glutaminase kidney isoform, mitochondrial (Homo sapiens) (O94925 whole entry, looked up, canonical isoform): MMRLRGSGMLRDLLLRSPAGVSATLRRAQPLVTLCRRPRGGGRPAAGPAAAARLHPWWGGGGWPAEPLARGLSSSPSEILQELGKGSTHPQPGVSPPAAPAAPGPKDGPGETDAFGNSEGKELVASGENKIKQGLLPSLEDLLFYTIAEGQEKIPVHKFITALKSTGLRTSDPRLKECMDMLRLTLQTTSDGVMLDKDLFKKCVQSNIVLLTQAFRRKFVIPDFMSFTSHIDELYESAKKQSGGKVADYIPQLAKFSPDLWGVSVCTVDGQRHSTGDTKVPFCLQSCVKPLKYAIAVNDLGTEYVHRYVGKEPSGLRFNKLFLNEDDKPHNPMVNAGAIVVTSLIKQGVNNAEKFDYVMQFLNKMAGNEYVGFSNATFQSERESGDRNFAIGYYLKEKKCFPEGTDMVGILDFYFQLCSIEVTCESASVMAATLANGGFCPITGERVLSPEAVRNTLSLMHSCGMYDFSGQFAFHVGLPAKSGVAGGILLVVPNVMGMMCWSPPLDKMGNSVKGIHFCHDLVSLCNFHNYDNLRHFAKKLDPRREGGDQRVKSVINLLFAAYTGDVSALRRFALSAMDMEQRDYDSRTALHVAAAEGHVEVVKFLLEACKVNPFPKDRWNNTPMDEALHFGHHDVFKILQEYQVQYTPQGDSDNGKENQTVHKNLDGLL
Compound,Potency,"activity change, negative = inhibition"
CC(C)N(CCC(C(N)=O)(c1ccccc1)c1ccccn1)C(C)C (stereo not drawn),inactive,
CC(NC(C)(C)C)C(=O)c1cccc(Cl)c1 (stereo not drawn),,-4.67% (inactive)
CCC1(c2ccc(N)cc2)CCC(=O)NC1=O (stereo not drawn),,-16.4% (inactive)

# Test system: not listed separately
# Assay: qHTS of Trypanosoma Brucei Inhibitors: LOPAC Validation (AID 624147); note: 0% is about no effect
# Details: purified enzyme assay, luminescence, 45 min; series mostly up to 57.5 µM; activity change, negative = inhibition: at the top concentration
# In short: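 Activity of T. brucei pyruvate kinase was followed by Kinase-Glo Plus luminescence after the enzyme reacted 45 min at room temperature with 130 uM ADP (final) and substrate. Test compounds were added before ADP at multiple concentrations.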
Compound,outcome,"activity change, negative = inhibition"
CC(C)N(CCC(C(N)=O)(c1ccccc1)c1ccccn1)C(C)C (stereo not drawn),inactive,
CC(NC(C)(C)C)C(=O)c1cccc(Cl)c1 (stereo not drawn),,-3.28% (inactive)
CCC1(c2ccc(N)cc2)CCC(=O)NC1=O (stereo not drawn),,-7.54% (inactive)

# Target: Glucagon-like peptide 1 receptor (Homo sapiens) (UniProt P43220)
# Assay: qHTS of GLP-1 Receptor Agonists: LOPAC Validation (AID 624148);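 note: 0% is about no effect; higher luminescence signal means agonism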
# Details: GLP-1R agonist cell assay; series mostly up to 46.1 µM; activation: at the top concentration
# In short: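 HEK293 cells stably co-expressing a cAMP-responsive luciferase reporter and a hypersensitive GLP-1R were plated 12 h at 37 °C and exposed to compounds for 4-6 hr at 37 °C, 5% CO2. Luminescence was read 12 min after adding detection reagent.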
# Sequence of Glucagon-like peptide 1 receptor (Homo sapiens) (P43220 whole entry, looked up): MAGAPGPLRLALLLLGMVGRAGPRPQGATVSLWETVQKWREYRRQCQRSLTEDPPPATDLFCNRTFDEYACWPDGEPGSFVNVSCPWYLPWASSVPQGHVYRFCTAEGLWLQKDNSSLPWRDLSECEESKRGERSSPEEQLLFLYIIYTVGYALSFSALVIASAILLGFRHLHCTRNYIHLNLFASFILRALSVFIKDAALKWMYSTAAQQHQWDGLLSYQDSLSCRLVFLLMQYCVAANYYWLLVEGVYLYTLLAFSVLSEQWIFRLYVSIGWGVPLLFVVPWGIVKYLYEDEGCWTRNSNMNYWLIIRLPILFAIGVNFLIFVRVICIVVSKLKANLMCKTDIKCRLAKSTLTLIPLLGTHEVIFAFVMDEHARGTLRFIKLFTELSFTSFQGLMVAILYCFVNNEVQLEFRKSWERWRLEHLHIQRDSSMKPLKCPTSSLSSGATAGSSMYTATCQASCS
Compound,outcome,activation
CC(C)N(CCC(C(N)=O)(c1ccccc1)c1ccccn1)C(C)C (stereo not drawn),inactive,
CC(NC(C)(C)C)C(=O)c1cccc(Cl)c1 (stereo not drawn),,-1.54% (inactive)
CCC1(c2ccc(N)cc2)CCC(=O)NC1=O (stereo not drawn),,-1.75% (inactive)

# Test system: not listed separately
# Assay: HTS Assay for Allosteric Antagonists of the Human D2 Dopamine Receptor: Hit Validation in HTRF (AID 624455);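 note: stable D1 dopamine receptor cell line scored for blocking the D1 response; potency is the fitted concentration of half-maximal effect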
# Details: Cells stably expressing D1 dopamine receptor, inhibition mode; series mostly up to 46.1 µM; activity, negative = inhibition: at the top concentration
# In short: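 Validation of hits used D1 receptor stably expressed in cells with HTRF detection of response inhibition; origin screen measured calcium flux following EC80 dopamine in a force-coupled, inducible Hek293 Trex D2 cell line.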
row,Compound,Potency
1,CC(C)C[C@H]1C(=O)N2CCC[C@H]2[C@]2(O)O[C@](NC(=O)[C@@H]3C=C4c5cccc6[nH]c(Br)c(c56)C[C@H]4N(C)C3)(C(C)C)C(=O)N12,3.26 µM (active)
